Screens (PubChem BioAssay)
Shown are actives, neighbours in structure and some others; about 4.1% of the full set was active somewhere.
MBD2 inh – inhibitors of MBD2 binding to methylated DNA, primary screen, biochemical, TR-FRET, DNA-binding domain, human; MBD2 binding to methylated oligonucleotide; hit rate 0.31% among 370,000; Methyl-CpG-binding domain protein 2 (Homo sapiens), Q9UBB5; AID 686964, 2013; inhibition, % at 4.4 µM; in the data active = inhibition above about 13%
Target sequence (Q9UBB5 whole entry, looked up, the tested form may be a part): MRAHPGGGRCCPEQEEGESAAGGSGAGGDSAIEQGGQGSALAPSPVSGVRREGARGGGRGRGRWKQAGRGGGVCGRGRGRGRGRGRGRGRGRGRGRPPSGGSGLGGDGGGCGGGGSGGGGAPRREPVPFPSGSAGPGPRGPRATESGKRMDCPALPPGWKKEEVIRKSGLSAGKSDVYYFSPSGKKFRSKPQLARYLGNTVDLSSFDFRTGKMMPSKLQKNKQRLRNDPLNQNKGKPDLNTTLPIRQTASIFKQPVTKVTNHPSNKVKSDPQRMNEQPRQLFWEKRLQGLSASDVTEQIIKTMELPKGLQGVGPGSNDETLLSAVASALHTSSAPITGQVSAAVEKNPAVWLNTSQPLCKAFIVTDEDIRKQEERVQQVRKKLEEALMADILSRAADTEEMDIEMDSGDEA
PRMT1 FP inh – PRMT1 methyltransferase inhibitors, primary screen, biochemical, fluorescence polarization. Protein arginine N-methyltransferase 1 (Homo sapiens), Q99873. recombinant PRMT1, activity-based probe fluorescence polarization. inhibition, % at 2.79 µM. hit rate 1.3% among 370,000. AID 652257, 2013;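 active = inhibition above about 21% made by adding two undisclosed values, limit read from the data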
UHRF1 binding – UHRF1 methylated DNA binding inhibitors, primary screen, counter-screen for MBD2 inhibitor project, biochemical, TR-FRET, human UHRF1, single concentration | AID 687016, 2013 | inhibition, % at 4.4 µM | hit rate 0.75% among 370,000 | E3 ubiquitin-protein ligase UHRF1 (Homo sapiens), Q96T88 | UHRF1 binding to methylated oligo; in the data active = inhibition above about 21%;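 also: UHRF1 SRA domain binding a hemimethylated CpG hairpin DNA probe; 0% = median of test compound wells and 100% = reference inhibitor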
rCAG binder – binders of r(CAG) RNA repeats, primary screen, biochemical, fluorescence | inhibition, % at 3 µM | hit rate 1.3% among 370,000 | r(CAG) RNA repeat, TO-PRO-1 dye displacement fluorescence;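 active = inhibition above the plate cutoff, the mean of all test compounds on that plate plus 3 SD, cut at about 35% in these data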;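 also: 0% = DMSO alone and 100% = 100 µM mitoxantrone as full dye displacement; higher means more dye released from RNA so lower well fluorescence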
ABHD5-PLIN5 inh – ABHD5-PLIN5 interaction inhibitors, primary screen, cell lysate, split luciferase complementation, luminescence. Split G. princeps luciferase complementation, 4 h. AID 602281, 2012. hit rate 0.78% among 360,000. inhibition, % at 4 µM. Perilipin-5 (Homo sapiens) + 1-acylglycerol-3-phosphate O-acyltransferase ABHD5 (Homo …;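 active = inhibition above the mean inhibition across every tested compound plus 3 SD, cut at about 22% in these data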;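 also: 0% = DMSO only wells and the 100% control is not disclosed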
LEDGF integ inh – blockers of LEDGF/p75-dependent integrase strand transfer – biochemical, TR-FRET, high throughput, primary screen; HIV-1 integrase (with human LEDGF/p75); TR-FRET IN-LEDGF/p75 DNA integration, Eu/Cy5; inhibition, % at 3.7 µM; hit rate 0.64% among 370,000; AID 743269, 2014;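 active = inhibition above the screen-wide mean plus 3 SD, cut at about 13% in these data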;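 also: signal is the Cy5 over europium emission ratio at 671 and 618 nm; 0% = plate median of compound wells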
Numbers without * were called inactive; i = inactive; · = not tested or not shown.

SMILES | MBD2 inh | PRMT1 FP inh | UHRF1 binding | rCAG binder | ABHD5-PLIN5 inh | LEDGF integ inh
CC(COc1ccc(OC(F)(F)F)cc1)CN1CCC(C(O)(c2ccccc2)c2ccccc2)CC1 (configuration not stated) | -4 | 0 | -2 | 3 | · | -2
COCCN(C(=O)CSc1ncn[nH]1)c1c(N)n(Cc2ccccc2)c(=O)[nH]c1=O | 4 | -2 | 27* | 6 | 2 | 5
Clc1ccc(-c2ccc(C=Nc3ccc(N4CCOCC4)cc3)o2)c(Cl)c1 | 0 | -2 | 1 | 6 | -22 | 13
COc1cc(C2CC=C(C(=O)O)C(c3ccccc3F)N2S(=O)(=O)c2ccc(C)cc2)cc(OC)c1OC (configuration not stated) | -5 | -3 | 0 | 24 | · | 1
CCOc1ccc(CCN2C(=S)N([C@@H](Cc3ccc(O)cc3)CN3CCC[C@@H]3CN3C(=S)NC[C@@H]3CC(C)C)C[C@@H]2Cc2ccc(O)cc2)cc1 | -4 | -4 | -1 | 12 | 34* | -2
N=c1n(CCCOc2ccccc2Cl)c2ccccc2n1CC(N)=O | -3 | 1 | 25* | 6 | 13 | 3
CC(C)n1nc(C(=O)Nc2nc3ccccc3[nH]2)c2ccccc2c1=O | 3 | 4 | 98* | -4 | 0 | -4
CCCCS(=O)(=O)NCC1CCN(C(=O)C(=O)c2cc3ccccc3o2)CC1 | -2 | 4 | -1 | 1 | · | -1
O=C(CSc1nnc(COc2ccccc2)n1-c1ccc(Cl)cc1)Nc1ccc2c(c1)OCCO2 | -4 | 0 | -1 | 7 | · | 2
O=C1c2cccc3c(O)ccc(c23)C(=O)N1c1ccc(Cl)cc1 | -22 | 174* | -33 | -496 | 0 | 5
N#C/C(=C\c1c(N2CCCCCC2)nc2ccccn2c1=O)C(=O)NC1CCS(=O)(=O)C1 (configuration not stated) | 12 | 1 | 24* | 1 | 5 | 2
COc1ccc(NC(=O)/C(C#N)=C\c2ccc(-c3cc(C(=O)O)ccc3C)o2)cc1 | 3 | 3 | 12 | 59* | 8 | -1
Cc1ccc(C(=O)NC(=O)CSc2nncn2C)cc1 | -4 | 2 | 3 | 2 | -4 | -4
CCOC(=O)C1=C(C(=O)OCC)C2N(Cc3ccc(C#N)cc3)c3ccccc3[C@@]23C[C@@H](C(=O)OC)N(S(=O)(=O)c2cccs2)C3=N1 (some centres not stated) | -6 | 2 | 1 | 17 | · | 0
CN(C)[C@H]1CCN(c2ccc3c(c2)OCCCN(C2CC2)S3(=O)=O)C1 | 7 | 0 | 9 | 3 | · | 0
O=C(/C(=C(\[O-])c1ccccc1)[n+]1ccc2ccccc2c1)c1ccc(Cl)cc1 | 2 | 0 | 25* | 8 | -9 | 0
CC(=O)c1cnc(-c2ccccn2)s1 | -1 | 22* | 0 | 1 | -3 | 2
Cn1nc(C(=O)NC2CCCCC2)c2c1-c1ccccc1SC2 | -1 | 0 | -1 | 3 | 2 | 0
COc1ccc(-c2sc3ccccc3c2-c2ccc(O)cc2)cc1 | 3 | 0 | -2 | 8 | -4 | 1
Cc1ccc(C2CC(=O)C=C(NCc3ccccc3)C2)cc1 (configuration not stated) | -4 | -1 | 36* | -4 | 5 | 0
COc1cccc(CNC(=O)[C@H]2CCCN2C(=O)[C@H]2CCCN2C(=O)c2cccs2)c1 | 8 | 5 | 4 | 1 | · | 2
COc1cc(CNn2cn[nH]c2=S)cc(Br)c1OCc1ccccc1F | 0 | 24* | 0 | 10 | -9 | 0
C[C@H]1COc2cc(Br)ccc2S(=O)(=O)N1Cc1cn(Cc2ccc(C(F)(F)F)cc2)nn1 | 2 | 1 | -3 | 2 | · | -2
N#CC(C#N)=C1C=CC=CN1/C(=C\c1ccco1)C(=O)c1ccc(Br)cc1 | 0 | 14 | -2 | 7 | 92* | -1
C[C@H](O)[C@@H]1CN2CCc3c([nH]c4c(-c5ccc6c(c5)OCO6)cccc34)[C@@H]2C[C@@H]1N(C)C(=O)c1ccccc1F | 2 | 1 | -3 | 7 | · | 3
CN1C(=O)/C(=C/c2ccccc2OCc2ccc(F)cc2)N(C)C1=S | -5 | -2 | -4 | 2 | 3 | 0
COC(=O)c1ccc(CCc2cc(O)ccc2O)cc1 | · | · | · | · | 42* | ·
